Pol beta inh: inhibitors of human DNA polymerase beta; P06746; Pol beta primer extension/strand displacement, fluorescence kinetic; Potency, µM (highest dose often 114 µM), without a hit: at the highest dose activity change, negative = inhibition, hits mostly inhibitors; actives 1.3% (n = 340,000); note: % is set by controls: 0 for no effect and ±100 for the full control effect
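Enzyme-only controls used 10 nM Pol beta; buffer lacking enzyme served as negative control. Compound preincubated 15 min, then 50 nM substrate added; 0 and 10 min reads at room temperature.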
Pol kappa inh: DNA polymerase kappa (human) inhibition; Q9UBT6; purified Pol kappa, fluorescent DNA synthesis assay, 10 min; Potency, µM (highest dose often 107 µM), for the others: at the top dose activity, negative = inhibition, hits mostly inhibitors; actives 0.53% (n = 400,000); AID 588579; note: % is set by controls: 0 for no effect and ±100 for the full control effect
Target sequence (Q9UBT6 whole entry, looked up): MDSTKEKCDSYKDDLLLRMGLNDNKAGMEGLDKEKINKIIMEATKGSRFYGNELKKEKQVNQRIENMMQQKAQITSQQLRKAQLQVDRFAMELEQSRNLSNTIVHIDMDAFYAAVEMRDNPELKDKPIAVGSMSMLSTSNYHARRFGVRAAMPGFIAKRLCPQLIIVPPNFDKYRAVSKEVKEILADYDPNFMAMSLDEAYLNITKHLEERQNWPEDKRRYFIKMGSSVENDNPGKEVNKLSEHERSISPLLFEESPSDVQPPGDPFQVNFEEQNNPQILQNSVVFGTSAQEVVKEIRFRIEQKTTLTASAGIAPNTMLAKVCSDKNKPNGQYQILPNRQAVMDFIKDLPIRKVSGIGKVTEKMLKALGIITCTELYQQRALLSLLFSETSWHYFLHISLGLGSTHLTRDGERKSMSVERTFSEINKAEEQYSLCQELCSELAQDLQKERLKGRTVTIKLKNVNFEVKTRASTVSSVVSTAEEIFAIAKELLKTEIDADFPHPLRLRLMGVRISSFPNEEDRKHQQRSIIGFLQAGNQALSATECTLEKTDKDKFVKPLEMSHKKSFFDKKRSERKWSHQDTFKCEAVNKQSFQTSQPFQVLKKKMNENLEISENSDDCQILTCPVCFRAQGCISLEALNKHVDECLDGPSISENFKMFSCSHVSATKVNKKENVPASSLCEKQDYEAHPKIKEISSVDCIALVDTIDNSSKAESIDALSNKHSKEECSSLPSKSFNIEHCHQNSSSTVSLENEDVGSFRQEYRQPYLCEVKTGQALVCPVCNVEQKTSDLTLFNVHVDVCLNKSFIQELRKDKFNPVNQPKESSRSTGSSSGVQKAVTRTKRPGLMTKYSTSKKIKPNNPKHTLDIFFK
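10 nM Pol kappa was preincubated with compounds for 15 min at room temperature. Reaction started with 50 nM (final) substrate. Fluorescence read kinetically at 0 and 10 min.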
POLH inh: inhibitors of human DNA polymerase eta | recombinant Pol eta, fluorescent DNA replication assay | Potency, µM (top dose mostly 114 µM), for the others: top-dose activity change, negative = inhibition, hits mostly inhibitors | Q9Y253 | actives 1.2% (n = 390,000); note: % is set by controls: 0 for no effect and ±100 for the full control effect
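Pol eta at 10 nM preincubated with compounds 15 min at room temperature; reaction started with fluorescent substrate (50 nM final) and read kinetically at 0 and 10 min.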
WRN inhibitor: inhibitors of human WRN helicase. Q14191. WRN helicase unwinding, fluorescent forked duplex, kinetic. Potency, µM (titrated, usually from 114 µM), inactives show at the top dose activity change, negative = inhibition, actives largely listed as inhibitors. actives 0.46% (n = 360,000); note: % is set by controls: 0 for no effect and ±100 for the full control effect; nearly all actives have a fitted effect of over 55% in size
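Kinetic red-fluorescence monitoring (525/598 nm) tracks WRN helicase activity after 100 nM fluorophore-quencher forked duplex and 2 mM ATP are added to 20 nM enzyme pretreated 15 min at room temperature with compound.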
FEN1 inhibitor: blocks human flap endonuclease 1; Recombinant FEN1 flap cleavage, fluorescence, 15 min; Potency, µM (series often up to 114 µM), for inactives: top-dose activity change, negative = inhibition, most hits filed as inhibitors; actives 0.35% (n = 390,000); P39748; note: % is set by controls: 0 for no effect and ±100 for the full control effect; nearly all actives have a fitted effect of over 65% in size
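Steps: FEN1 (10 nM) dispensed; compound added by pin tool; 15 min at room temperature; substrate added to 50 nM final; reads at 0 min and 15 min; data normalized and fitted (four-parameter Hill).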
POLI inh: blocks human DNA polymerase iota activity. Q9UNA4. Pol iota fluorescent replication assay, 10 min. Potency, µM (top dose mostly 115 µM), inactives show at the highest dose activity, negative = inhibition, hits mostly inhibitors. actives 1% (n = 390,000)
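Pol iota at 10 nM preincubated 15 min with compounds at room temperature; reaction started with fluorescent substrate, 50 nM final. Fluorescence read kinetically at 0 and 10 min; buffer-only wells as negative control.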
TbPGK inh: TbPGK inhibition, hit validation; AID 686980; Potency, µM (highest dose often 57.5 µM), without a hit: top-dose activity change, negative = inhibition, usual class: inhibitors; shares compounds with Pol kappa inh; TbPGK coupled GAPDH assay, Kinase-Glo luminescence; actives 79% (n = 500); note: % is set by controls: 0 for no effect and ±100 for the full control effect; nearly all actives have a fitted effect of over 65% in size
Pol iota confirm: Inhibitors of human DNA polymerase iota, confirmation | shares compounds with Pol kappa inh | Pol iota primer extension, TAMRA/BHQ fluorescence | Potency, µM, most hits filed as inhibitors | actives 77% (n = 1,500) | AID 720496
The depositor's hits bear a star; [ ] = remark or other dose. In the library only some 2.4% were active in any assay of this set; here they are far more common. Calls come from the whole dose curve; as a rule, active = well fitted curve in the direction sought with a large enough effect; inconclusive = small, poorly fitted or top-dose-only effect, or another doubt; inactive = no such curve, though single readings can be large; an effect the other way counts as inactive or inconclusive. Potency is the fitted concentration of half-maximal effect.

What do the screens show for `CCCCn1c(N)c(-c2nc3ccccc3o2)c2c([N+](=O)[O-])nn(C)c(=O)c21`?
Pol beta inh: inconclusive; Pol kappa inh: -11.2%; POLH inh: inconclusive; WRN inhibitor: inconclusive; FEN1 inhibitor: inconclusive; POLI inh: inconclusive; Pol iota confirm: 42.3*

How did CCc1nnc2n1N(C(C)=O)C(c1ccc(C(C)(C)C)cc1)=C(C(C)=O)S2 do in these assays?
Pol beta inh: -1.9%; Pol kappa inh: -8.8%[60.1 µM]; POLH inh: -17.9%; FEN1 inhibitor: -22.8%; POLI inh: 28.1%

What do the screens show for `CCc1ccc(/C=C2\C(=N)N3N=C(CC(=O)N4CCCCC4)SC3=NC2=O)cc1`?
Pol beta inh: -7.8%; Pol kappa inh: inconclusive; POLH inh: -7.4%; WRN inhibitor: -5.7%; FEN1 inhibitor: 0.8%; POLI inh: inconclusive

How did COc1ccc(CCNC(=O)COc2ccc([N+](=O)[O-])cc2)cc1 do in these assays?
Pol beta inh: 107.0%; Pol kappa inh: -16.2%; POLH inh: -20.0%; WRN inhibitor: 12.6%[57.1 µM]; FEN1 inhibitor: -1.2%; POLI inh: 59.7%

What do the screens show for `O=C(O)CCCN1C(=O)/C(=C/c2ccc(-c3nc4ccccc4s3)o2)SC1=S`?
Pol beta inh: 12.6µM*; Pol kappa inh: 50.1µM*; POLH inh: 3.16µM*; WRN inhibitor: inconclusive; FEN1 inhibitor: -20.2%; POLI inh: inconclusive; TbPGK inh: inconclusive

How did COc1cccc2c(C)nc(Nc3nc(CSc4nnc(C)s4)cc(=O)[nH]3)nc12 do in these assays?
Pol beta inh: -1.3%; Pol kappa inh: -7.9%; POLH inh: -4.9%; WRN inhibitor: -6.7%[57.1 µM]; FEN1 inhibitor: 50.1µM*; POLI inh: inconclusive; Pol iota confirm: inconclusive

Results for N/C(=N\OC(=O)c1cccs1)c1ccccc1 ?
Pol beta inh: -1.4%; Pol kappa inh: -5.9%; POLH inh: -3.8%; WRN inhibitor: -7.1%; FEN1 inhibitor: -14.6%; POLI inh: -5.9%; TbPGK inh: 16.3µM*

Results for Cc1ccsc1C(=O)N/N=C/c1ccc2c(c1)OCO2 ?
Pol beta inh: -12.0%; Pol kappa inh: -6.6%; POLH inh: -10.1%; WRN inhibitor: -12.0%; FEN1 inhibitor: -0.6%; POLI inh: -6.7%; TbPGK inh: 18.3µM*

How did O=C(N/N=C/c1cccc([N+](=O)[O-])c1)c1cc2c(ccc3ccccc32)o1 do in these assays?
Pol beta inh: 19.9%; Pol kappa inh: 0.0%; POLH inh: inconclusive; WRN inhibitor: -8.5%; FEN1 inhibitor: -11.7%; POLI inh: inconclusive; Pol iota confirm: 47.4*

How did COc1ccc(Cn2c(-c3ccccc3)nc3c(c(=O)c4ccccc4n3C)c2=O)cc1 do in these assays?
Pol beta inh: -1.3%; Pol kappa inh: -0.7%; POLH inh: inconclusive; WRN inhibitor: inconclusive; FEN1 inhibitor: 5.6%; POLI inh: 4.9%; Pol iota confirm: 42.3*

How did CCOC(=O)C1=C(N)Oc2ccc(Br)cc2[C@@H]1[C@@H](C#N)C(=O)OCC do in these assays?
Pol kappa inh: -9.6%[19.4 µM]

Results for CCCN(CCC)Cc1c(C(=O)N/N=C/C(C)=C\c2ccco2)nnn1-c1nonc1N ?
Pol beta inh: -10.3%; Pol kappa inh: -5.1%; POLH inh: -16.2%; WRN inhibitor: 1.9%; FEN1 inhibitor: -6.7%; POLI inh: 28.0%

What do the screens show for `C=C(C)C(=O)OCCCCCCOc1ccc(C(=O)O)cc1`?
Pol beta inh: 70.8µM*; Pol kappa inh: 25.1µM*; POLH inh: 35.5µM*; WRN inhibitor: -10.3%[57.1 µM]; FEN1 inhibitor: -3.7%; POLI inh: 14.1µM*; TbPGK inh: 9.19µM*

Results for O=C(c1coc(=O)c(Br)c1)N1CCOCC1 ?
Pol beta inh: 6.31µM*; Pol kappa inh: inconclusive; POLH inh: 10µM*; WRN inhibitor: inconclusive; FEN1 inhibitor: -10.9%; POLI inh: inconclusive; TbPGK inh: 29.1µM*

What do the screens show for `COc1ccccc1/C=C/c1cncc(/C=C/c2ccccc2OC)c1`?
Pol kappa inh: -18.6%; FEN1 inhibitor: -9.3%; POLI inh: 8.2%

What do the screens show for `COc1ccc(C(=O)O/N=C(\N)c2ccc(Br)cc2)cc1`?
Pol beta inh: -2.4%; Pol kappa inh: -4.7%; POLH inh: -8.0%; WRN inhibitor: -2.4%; FEN1 inhibitor: 20.4%; POLI inh: 95.2%

What do the screens show for `C=C(C)C(=O)Nc1ccc(OC(F)(F)C(F)F)c(NC(=O)C(=C)C)c1`?
Pol beta inh: 31.6µM*; Pol kappa inh: inconclusive; POLH inh: 17.8µM*; WRN inhibitor: inconclusive; FEN1 inhibitor: -1.4%; POLI inh: 4.1%; TbPGK inh: 6.51µM*

How did O=C(/C=C/c1ccco1)NCC(=O)N/N=C/c1ccc(Cl)cc1 do in these assays?
Pol beta inh: 2.1%; Pol kappa inh: -13.4%; POLH inh: -9.7%; WRN inhibitor: -3.0%; FEN1 inhibitor: -9.5%; POLI inh: -23.7%

Results for O=C(CC(C(=O)O)n1ccnc1)c1ccc(Cl)cc1 (stereo unspecified) ?
Pol kappa inh: 5.1%; FEN1 inhibitor: 7.6%; POLI inh: inconclusive

Results for Cc1cccc(-c2nc(SCCCOc3ccc(Cl)c(C)c3)n3[nH]c(=O)cc3n2)c1 ?
Pol beta inh: 11.5%; Pol kappa inh: 21.6%; POLH inh: 4.1%; FEN1 inhibitor: -0.7%; POLI inh: -10.2%

Results for Fc1ccccc1Nc1nc2ccccc2o1 ?
Pol beta inh: -0.2%; Pol kappa inh: -6.2%; POLH inh: -0.1%; WRN inhibitor: 4.7%; FEN1 inhibitor: -2.9%; POLI inh: 9.4%; TbPGK inh: 18.3µM*

What do the screens show for `O=C1C=CC(=O)c2c1ccc1c2ccc2ccccc21`?
Pol kappa inh: -18.9%[12 µM]

What do the screens show for `C/C=C\C=C/C(=O)Nc1cccc(C2=NOC3(C2)C[C@H](C(N)=O)N(C(=O)c2ccc(OC)cc2)C3)c1` (stereo partly specified)?
Pol beta inh: -1.3%; Pol kappa inh: inconclusive; POLH inh: 20µM*; WRN inhibitor: -19.0%[11.6 µM]; FEN1 inhibitor: 4.6%; POLI inh: 25.1µM*; Pol iota confirm: inconclusive
